Measured values published in PubChem BioAssay (Tox21).
Results filed as inconclusive are left out. The source made the active and inactive calls. Unless noted, the call rests on the fitted dose curve; in most records, active means well fitted curve in the direction sought with a large enough effect in the repeat runs; inconclusive means weak or mixed curves; inactive means no such curve, though single readings can be large; an effect the other way counts as inactive or inconclusive.

Key:
[1] = qHTS assay to identify small molecule antagonists of the androgen receptor (AR) signaling pathway using the MDA cell line - cell viability counter screen (AID 743041; further: nearly all actives have a fitted effect of over 45% in size)
Procedure, shortened: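 MDA-kb2 AR-luc human breast carcinoma cells (MMTV-luciferase, AR/GR responsive) were treated with compounds plus R1881 agonist for 16 h at 37 °C. Viability was read as CellTiter-Fluor fluorescence in the same wells as the reporter assay.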

[2] = target: Androgen receptor (Homo sapiens) (UniProt P10275); assay: qHTS assay to identify small molecule antagonists of the androgen receptor (AR) signaling pathway using the MDA cell line (AID 743042; further: nearly all actives have a fitted effect of over 55% in size)
Procedure, shortened: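 MDA-kb2 cells (human breast carcinoma, stably carrying an MMTV-luciferase reporter responsive to AR and GR) were plated at 3,000 cells/well and preincubated 5 hr at 37C, then given compound plus R1881 agonist for 16 h. ONE-Glo luminescence was read.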

[3] = qHTS assay to identify small molecule antagonists of the thyroid receptor (TR) signaling pathway - cell viability counter screen (AID 743064); further: nearly all actives have a fitted effect of over 50% in size
Procedure, shortened: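 CellTiter-Fluor readout, 30 min at 37 °C/5% CO2, following 23.5 h incubation of GH3.TRE-Luc cells with test compound and 1 nM T3 (final).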

[4] = qHTS assay to identify small molecule antagonists of the thyroid receptor (TR) signaling pathway (AID 743065); further: series mostly up to about 70 µM; nearly all actives have a fitted effect of over 55% in size
Procedure, shortened: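 GH3.TRE-Luc rat pituitary cells carrying two TR response elements driving luciferase were plated for 4 h, given compound plus 1 nM T3 (final), and incubated 23.5 h at 37 C. ONE-Glo luminescence measured reporter inhibition; CellTiter-Fluor fluorescence tracked cytotoxicity.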

[5] = system: thyroid hormone receptor (rat, GH3 cells); assay: qHTS assay to identify small molecule agonists of the thyroid receptor (TR) signaling pathway (AID 743066; calls by dose curve)
[6] = target: Estrogen receptor (Homo sapiens) (UniProt P03372); assay: qHTS assay to identify small molecule antagonists of the estrogen receptor alpha (ER-alpha) signaling pathway (AID 743069; active means well fitted curve in the direction sought with a large enough effect in the signal ratio in the repeat runs, not every such curve was filed as active; the % refers to the signal ratio)
Procedure, shortened: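 HEK293 cells stably carrying an ER-alpha-UAS-bla beta-lactamase reporter were pre-cultured overnight in 2% charcoal-stripped FBS medium. Test compounds in DMSO were added together with 17beta-estradiol for 18 hr at 37C. Read-out was fluorescence after 2 hr with LiveBLAzer B/G FRET substrate at room temperature.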

[7] = qHTS assay to identify small molecule antagonists of the estrogen receptor alpha (ER-alpha) signaling pathway - cell viability counter screen (AID 743074; calls by dose curve; further: nearly all actives have a fitted effect of over 45% in size)
[8] = target: Estrogen receptor (Homo sapiens) (UniProt P03372); assay: qHTS assay to identify small molecule agonists of the estrogen receptor alpha (ER-alpha) signaling pathway (AID 743075; calls by dose curve)
[9] = target: Estrogen receptor (Homo sapiens) (UniProt P03372); assay: qHTS assay to identify small molecule agonists of the estrogen receptor alpha (ER-alpha) signaling pathway using the BG1 cell line (AID 743079); further: nearly all actives have a fitted effect of over 20% in size
[10] = qHTS assay to identify small molecule antagonists of the estrogen receptor alpha (ER-alpha) signaling pathway using the BG1 cell line (AID 743080; calls by dose curve;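 further: BG1 cells stimulated with 17beta-estradiol alongside compound; series mostly up to about 70 µM; nearly all actives have a fitted effect of over 25% in size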)
Procedure, shortened: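 Readout is ONE-Glo luminescence, taken 30 min at room temperature after reagent addition, preceded by a CellTiter-Fluor viability read; BG1-Luc-4E2 cells had received compound and 17beta-estradiol for 21.5 h at 37 C.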

[11] = qHTS assay to identify small molecule antagonists of the estrogen receptor alpha (ER-alpha) signaling pathway using the BG1 cell line - cell viability counter screen (AID 743081);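 further: compound given together with 17beta-estradiol as the ER stimulus; series mostly up to about 70 µM; nearly all actives have a fitted effect of over 45% in size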
Aromatase (Homo sapiens) = Aromatase (Homo sapiens) (UniProt P11511); assay: qHTS assay to identify aromatase inhibitors (AID 743083); further: series mostly up to about 70 µM; nearly all actives have a fitted effect of over 55% in size
[12] = qHTS assay to identify aromatase inhibitors - cell viability counter screen (AID 743084);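 further: cells stimulated with testosterone during compound exposure; nearly all actives have a fitted effect of over 55% in size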
[13] = target: Aryl hydrocarbon receptor (Homo sapiens) (UniProt P35869); assay: qHTS assay to identify small molecule that activate the aryl hydrocarbon receptor (AhR) signaling pathway (AID 743085);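 further: HG2L7.5c1 human HepG2 liver cells with stably integrated DRE-driven firefly reporter; series mostly up to about 70 µM; nearly all actives have a fitted effect of over 15% in size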
Procedure, shortened: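 Stably transfected human liver carcinoma cells (HG2L7.5c1; 20 DRE-firefly luciferase) were incubated 5 h, dosed, and kept 24 h at 37C. Agonism was scored from increased luciferase luminescence.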

[14] = qHTS assay to identify small molecule that activate the aryl hydrocarbon receptor (AhR) signaling pathway - cell viability counter screen (AID 743086);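 further: HepG2 liver cells carrying the AhR DRE luciferase reporter; series mostly up to about 70 µM; nearly all actives have a fitted effect of over 45% in size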
Procedure, shortened: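 HepG2-AhR-luc (HG2L7.5c1) cells, 4000/well, were preincubated 5 h at 37C, exposed to compound in qHTS format for 24 hr at 37C, then given CellTiter-Fluor for 30 min; viability was read as fluorescence in the reporter wells.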

[15] = target: Peroxisome proliferator-activated receptor gamma (Homo sapiens) (UniProt P37231); assay: qHTS assay to identify small molecule agonists of the peroxisome proliferator-activated receptor gamma (PPARg) signaling pathway (AID 743094; active means well fitted activation curve with a large enough effect in the signal ratio in the repeat runs, not every such curve was filed as active; the % refers to the signal ratio)
Procedure, shortened: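 GeneBLAzer PPARg UAS-bla HEK293H cells were plated, rested 5 h, then exposed to compounds for 17 h at 37C. Beta-lactamase activity was read by LiveBLAzer B/G FRET substrate fluorescence after 1 h at room temperature.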

[16] = qHTS assay to identify small molecule antagonists of the estrogen related receptor (ERR) signaling pathway - cell viability counter screen (AID 1224818); further: series mostly up to about 46 µM
Procedure, shortened: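 ERR cells, 2,000 per well, compound added after 6 h and incubated 17.5 h at 37 C. Viability read by CellTiter-Fluor fluorescence after a further 30 min at 37 C.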

[17] = qHTS assay to identify small molecule antagonists of the estrogen related receptor (ERR) signaling pathway (AID 1224819;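 further: luminescence from an ERR-driven luciferase reporter measured with One-Glo reagent; series mostly up to about 46 µM; nearly all actives have a fitted effect of over 50% in size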)
Procedure, shortened: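 ERR reporter cell line (NTP) plated at 2,000 cells/well, settled 6 h at 37C/5% CO2, then exposed to LOPAC compounds for 18 h at 37C. One-Glo luciferase luminescence read after 30 min at room temperature.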

[18] = qHTS assay to identify small molecule agonists of the estrogen related receptor (ERR) signaling pathway (AID 1224820)
Procedure, shortened: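 Quantitative HTS of the LOPAC library used NTP ERR reporter cells treated 18 h at 37 C. Signal is luminescence after One-Glo addition and a 30 min room-temperature incubation.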

[19] = system: estrogen-related receptor alpha (ERRalpha) with PGC-1alpha coactivator, human; assay: qHTS assay to identify small molecule antagonists of the estrogen related receptor signaling pathway with the pleiotropic PPARgamma coactivator (PGC) (AID 1224821; calls by dose curve;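 further: series mostly up to about 46 µM; lower luminescence signal means antagonism of PGC/ERR signalling; nearly all actives have a fitted effect of over 50% in size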)
Procedure, shortened: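 Quantitative HTS for antagonism: PGC/ERR cells received compounds after 6 h attachment and were incubated 18 h at 37 C, with luminescence (One-Glo) as the endpoint.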

[20] = qHTS assay to identify small molecule antagonists of the estrogen related receptor signaling pathway with the pleiotropic PPARgamma coactivator (PGC) cell viability counter screen (AID 1224822; further: series mostly up to about 46 µM)
Procedure, shortened: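 PGC/ERR cells rested 6 h, then compound-treated 17.5 h at 37 C. CellTiter-Fluor added for 30 min at 37 C, viability measured by fluorescence intensity.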

[21] = qHTS assay to identify small molecule agonists of the estrogen related receptor signaling pathway with the pleiotropic PPARgamma coactivator (PGC) (AID 1224823)
Procedure, shortened: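 Cell-based luciferase assay in the NTP-supplied PGC/ERR line, 2,000 cells/well; 18 h compound exposure at 37 C, luminescence after One-Glo.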

[22] = qHTS assay to identify small molecule phospholipidosis (PLD) inducers (AID 1259344; active means well fitted curve in the direction sought with a large enough effect; an effect the other way counts as inactive or inconclusive)
Procedure, shortened: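 HepG2 cells on collagen I, attached 4 h at 37 C, were co-treated with compound and LipidTOX Red dye for 24 h at 37 C, then fixed with paraformaldehyde plus Hoechst 33342 and imaged by high-content microscopy for phospholipid accumulation.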

[23] = target: Nuclear receptor subfamily 1 group I member 2 (Homo sapiens) (UniProt O75469); assay: CYP3A4 induction through human pregnane X receptor (PXR) by small molecules, qHTS assay (AID 1346984); further: nearly all actives have a fitted effect of over 40% in size
Procedure, shortened: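 DPX-2 HepG2 cells carrying a PXR response element and CYP3A4-promoter luciferase construct, treated with compounds 24 hr at 37C. Then P450-Glo CYP3A4 Luciferin-IPA substrate (3uM final) for 3 hr at 37C, One-Glo added, luminescence read.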

[24] = target: Nuclear receptor subfamily 1 group I member 2 (Homo sapiens) (UniProt O75469); assay: Human pregnane X receptor (PXR) activation by small molecules, qHTS assay (AID 1346985); further: nearly all actives have a fitted effect of over 40% in size
Procedure, shortened: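 DPX-2 cells (HepG2 co-transfected with a PXR response element and a CYP3A4-promoter luciferase construct) were seeded at 2,000 per well, rested 5 hr at 37C, then exposed to DMSO-dissolved compounds for 24 hr. Activation was read as luciferase luminescence.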

Measured: Potency

Estrogen receptor (Homo sapiens), sequence (P03372 whole entry, looked up): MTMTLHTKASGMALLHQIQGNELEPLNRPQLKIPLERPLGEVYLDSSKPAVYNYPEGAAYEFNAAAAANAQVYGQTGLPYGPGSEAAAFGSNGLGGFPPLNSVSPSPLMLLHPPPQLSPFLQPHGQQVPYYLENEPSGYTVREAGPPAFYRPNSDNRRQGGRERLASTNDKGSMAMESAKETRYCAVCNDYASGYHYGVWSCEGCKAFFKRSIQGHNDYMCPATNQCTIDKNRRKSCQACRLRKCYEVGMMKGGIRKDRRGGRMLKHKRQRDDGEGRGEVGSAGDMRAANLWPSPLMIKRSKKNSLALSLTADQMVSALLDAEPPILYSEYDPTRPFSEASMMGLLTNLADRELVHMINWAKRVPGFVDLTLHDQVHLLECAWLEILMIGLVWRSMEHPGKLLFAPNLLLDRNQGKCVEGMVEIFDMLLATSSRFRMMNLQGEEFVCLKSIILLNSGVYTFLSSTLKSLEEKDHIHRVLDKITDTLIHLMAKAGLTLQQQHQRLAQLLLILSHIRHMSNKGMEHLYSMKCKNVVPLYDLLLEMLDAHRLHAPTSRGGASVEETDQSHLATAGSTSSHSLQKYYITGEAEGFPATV
Aromatase (Homo sapiens), sequence (P11511 whole entry, looked up): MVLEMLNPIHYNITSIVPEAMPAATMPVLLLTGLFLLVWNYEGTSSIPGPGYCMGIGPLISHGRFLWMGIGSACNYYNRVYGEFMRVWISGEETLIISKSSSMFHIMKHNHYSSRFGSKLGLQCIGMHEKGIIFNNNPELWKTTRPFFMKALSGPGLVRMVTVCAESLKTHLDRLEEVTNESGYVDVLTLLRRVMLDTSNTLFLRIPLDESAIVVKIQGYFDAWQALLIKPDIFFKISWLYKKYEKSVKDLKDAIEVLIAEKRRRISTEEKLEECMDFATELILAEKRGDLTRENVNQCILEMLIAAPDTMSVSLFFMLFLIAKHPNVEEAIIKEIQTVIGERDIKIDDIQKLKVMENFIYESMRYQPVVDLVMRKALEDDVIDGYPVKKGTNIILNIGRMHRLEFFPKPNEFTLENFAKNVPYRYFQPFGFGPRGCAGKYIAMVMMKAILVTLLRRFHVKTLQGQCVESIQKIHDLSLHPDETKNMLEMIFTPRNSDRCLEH
Androgen receptor (Homo sapiens), sequence (P10275 whole entry, looked up): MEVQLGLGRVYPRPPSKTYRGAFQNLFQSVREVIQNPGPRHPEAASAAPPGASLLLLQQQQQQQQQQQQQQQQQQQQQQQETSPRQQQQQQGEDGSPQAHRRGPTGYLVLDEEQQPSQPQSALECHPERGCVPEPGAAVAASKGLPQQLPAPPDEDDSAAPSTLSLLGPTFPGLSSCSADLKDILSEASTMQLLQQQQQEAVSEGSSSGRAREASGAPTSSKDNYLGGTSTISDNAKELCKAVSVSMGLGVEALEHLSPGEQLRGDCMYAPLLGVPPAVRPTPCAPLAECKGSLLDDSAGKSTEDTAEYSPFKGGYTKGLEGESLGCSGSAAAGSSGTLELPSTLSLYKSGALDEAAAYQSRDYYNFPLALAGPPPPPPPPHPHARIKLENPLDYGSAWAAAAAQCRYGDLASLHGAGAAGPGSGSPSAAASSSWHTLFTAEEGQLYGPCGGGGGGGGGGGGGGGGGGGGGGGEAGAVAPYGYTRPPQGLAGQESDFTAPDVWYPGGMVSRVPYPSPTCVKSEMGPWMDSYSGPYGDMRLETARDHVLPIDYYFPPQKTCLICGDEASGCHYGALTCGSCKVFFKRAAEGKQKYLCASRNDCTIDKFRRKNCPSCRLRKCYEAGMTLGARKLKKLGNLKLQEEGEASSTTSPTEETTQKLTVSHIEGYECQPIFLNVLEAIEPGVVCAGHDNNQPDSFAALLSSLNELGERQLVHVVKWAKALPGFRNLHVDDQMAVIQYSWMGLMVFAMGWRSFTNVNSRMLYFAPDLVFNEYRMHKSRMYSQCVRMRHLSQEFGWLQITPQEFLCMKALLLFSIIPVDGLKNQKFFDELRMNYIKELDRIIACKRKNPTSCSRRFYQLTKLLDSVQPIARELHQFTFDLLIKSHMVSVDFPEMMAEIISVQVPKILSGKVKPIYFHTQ
Peroxisome proliferator-activated receptor gamma (Homo sapiens), sequence (P37231 whole entry, looked up): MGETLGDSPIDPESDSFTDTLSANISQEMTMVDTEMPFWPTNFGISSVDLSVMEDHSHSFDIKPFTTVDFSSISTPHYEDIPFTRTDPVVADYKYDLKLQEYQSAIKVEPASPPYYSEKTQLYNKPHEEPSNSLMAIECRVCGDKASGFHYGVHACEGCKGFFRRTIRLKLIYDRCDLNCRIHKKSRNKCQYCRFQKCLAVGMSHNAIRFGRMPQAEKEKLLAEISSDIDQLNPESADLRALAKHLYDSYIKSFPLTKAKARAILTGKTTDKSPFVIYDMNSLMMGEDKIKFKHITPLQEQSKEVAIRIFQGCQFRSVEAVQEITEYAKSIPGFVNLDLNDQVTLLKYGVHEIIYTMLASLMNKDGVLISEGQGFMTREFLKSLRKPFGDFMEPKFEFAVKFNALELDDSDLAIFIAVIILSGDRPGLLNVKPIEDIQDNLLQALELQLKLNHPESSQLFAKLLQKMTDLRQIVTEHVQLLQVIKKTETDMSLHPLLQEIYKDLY
Aryl hydrocarbon receptor (Homo sapiens), sequence (P35869 whole entry, looked up): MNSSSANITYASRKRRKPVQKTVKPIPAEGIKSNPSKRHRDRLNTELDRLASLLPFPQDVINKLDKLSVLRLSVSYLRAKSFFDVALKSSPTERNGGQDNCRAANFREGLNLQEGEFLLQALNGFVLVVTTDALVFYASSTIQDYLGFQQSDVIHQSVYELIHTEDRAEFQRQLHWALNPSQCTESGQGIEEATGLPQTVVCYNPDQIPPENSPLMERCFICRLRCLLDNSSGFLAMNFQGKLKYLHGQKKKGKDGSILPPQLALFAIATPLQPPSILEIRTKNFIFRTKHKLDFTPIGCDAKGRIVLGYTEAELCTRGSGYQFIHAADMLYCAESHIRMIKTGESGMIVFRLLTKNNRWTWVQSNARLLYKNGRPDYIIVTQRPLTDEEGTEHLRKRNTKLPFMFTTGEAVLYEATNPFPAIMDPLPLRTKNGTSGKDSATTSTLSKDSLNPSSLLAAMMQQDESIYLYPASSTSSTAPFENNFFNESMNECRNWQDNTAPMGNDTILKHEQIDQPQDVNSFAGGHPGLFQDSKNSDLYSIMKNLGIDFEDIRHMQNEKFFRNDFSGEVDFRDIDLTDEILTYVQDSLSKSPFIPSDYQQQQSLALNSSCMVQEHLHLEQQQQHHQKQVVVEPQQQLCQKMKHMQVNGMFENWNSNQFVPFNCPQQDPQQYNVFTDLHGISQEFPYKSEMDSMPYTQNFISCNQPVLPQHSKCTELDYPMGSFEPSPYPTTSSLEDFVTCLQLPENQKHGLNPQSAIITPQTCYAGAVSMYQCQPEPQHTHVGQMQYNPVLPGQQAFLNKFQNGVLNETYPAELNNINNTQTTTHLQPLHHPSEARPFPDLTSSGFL

CCCCCN(C)CCC(O)(P(=O)(O)O)P(=O)(O)O
inactive: all assays above
